From PubChem BioAssay (EPA / NIEHS)
Several values for one entry are separate records, joined by “and”; a condition that tells them apart may be missing. Equal values may be shown once. Results filed as inconclusive are left out. Activity calls are given as the source filed them. Rule for the calls, unless noted: active = hit-call score of the fitted dose curve at least 0.9, where 1 is the maximum; inconclusive = response in the unintended direction; inactive = score below 0.9.

How the values were obtained:
[1] = tested on: frog Estrogen Receptor (ESR2), gene 100174814; experiment: ATG_frER2_XSP1: Attagene TRANS-FACTORIAL Multi-Species (XSP1) HepG2 Assay for frog Estrogen Receptor (ESR2) (AID 2283774)
Method in brief: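 Multiplexed TRANS-format reporter assay in human hepatoma HepG2: chimeric nuclear receptor-Gal4 activity reported as mRNA induction at 24 h, detected by fluorescent RT-PCR products on capillary electrophoresis and fitted upward from DMSO baseline.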

[2] = tested on: zebrafish Estrogen Receptor (ESR2A), gene 317734; experiment: ATG_zfER2a_XSP1: Attagene TRANS-FACTORIAL Multi-Species (XSP1) HepG2 Assay for zebrafish Estrogen Receptor (ESR2A) (AID 2283778)
Method in brief: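 Gain-of-signal reporter transcription readout from GAL4-UAS units in transiently transfected HepG2 cells, 24 h exposure, 3 nM 6-alpha-fluorotestosterone co-present. Detection by RT-PCR with capillary electrophoresis fluorescence.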

[3] = ATG_M_19_XSP1: Attagene TRANS-FACTORIAL Multi-Species (XSP1) HepG2 Assay for M19 Transcription Factor (Internal Marker) (AID 2283798)
Method in brief: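 Readout is reporter mRNA induction quantified via RT-PCR, 6-FAM labeling, HpaI digestion and capillary electrophoresis, fitted in the positive direction versus DMSO baseline. Transfected HepG2 cells exposed 24 h, medium including 3 nM 6-alpha-fluorotestosterone.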

[4] = ATG_M_32_XSP1: Attagene TRANS-FACTORIAL Multi-Species (XSP1) HepG2 Assay for M32 Transcription Factor (Internal Marker) (AID 2283799)
Method in brief: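 Reporter transcripts from the M32 internal-control unit measured by RT-PCR, FAM labelling, HpaI digestion and capillary electrophoresis after 24 h compound exposure of transfected HepG2, 3 nM 6-alpha-fluorotestosterone included; DMSO baseline, positive-direction fit.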

[5] = tested on: zebrafish Peroxisome Proliferator-activated Receptor gamma (PPARg), gene 557037; experiment: ATG_zfPPARg_XSP1: Attagene TRANS-FACTORIAL Multi-Species (XSP1) HepG2 Assay for zebrafish Peroxisome Proliferator-activated Receptor gamma (PPARg) (AID 2283801)
Method in brief: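 Trans-activation readout of chimeric zebrafish PPARg–GAL4 in transiently transfected human HepG2 cells, 24 h chemical exposure (medium includes 3 nM 6-alpha-fluorotestosterone). Reporter transcripts measured by RT-PCR and capillary electrophoresis, fitted as gain over DMSO.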

[6] = molecular target: Nuclear receptor subfamily 1 group I member 2 (Mus musculus) (UniProt O54915); experiment: ATG_mPXR_XSP1: Attagene TRANS-FACTORIAL Multi-Species (XSP1) HepG2 Assay for mouse Pregnane X Receptor (PXR) (AID 2283803)
Nuclear receptor subfamily 1 group I member 2 (Mus musculus), sequence (O54915 whole entry, looked up, the tested form may be a part): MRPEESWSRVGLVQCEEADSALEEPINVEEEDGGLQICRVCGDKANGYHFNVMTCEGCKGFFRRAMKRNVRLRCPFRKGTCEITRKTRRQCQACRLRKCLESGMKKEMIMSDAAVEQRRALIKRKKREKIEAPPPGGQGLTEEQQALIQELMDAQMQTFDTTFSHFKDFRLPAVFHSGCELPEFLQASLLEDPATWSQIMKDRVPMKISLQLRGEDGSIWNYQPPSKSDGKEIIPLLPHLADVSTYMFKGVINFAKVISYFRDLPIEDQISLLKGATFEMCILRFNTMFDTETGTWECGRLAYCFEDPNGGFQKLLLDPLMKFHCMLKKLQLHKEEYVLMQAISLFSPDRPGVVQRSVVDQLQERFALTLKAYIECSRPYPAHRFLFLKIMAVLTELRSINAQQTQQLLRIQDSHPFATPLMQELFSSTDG
Method in brief: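 Transiently transfected HepG2 cells expressing a receptor-Gal4 chimera drive a GAL4-UAS reporter; 3 nM 6-alpha-fluorotestosterone included. Reporter mRNA read 24 h post-dose by RT-PCR and capillary electrophoresis; gain of signal relative to DMSO.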

[7] = tested on: turtle Thyroid Hormone Receptor, alpha (TRa), gene 101949057; experiment: ATG_trTRa_XSP1: Attagene TRANS-FACTORIAL Multi-Species (XSP1) HepG2 Assay for turtle Thyroid Hormone Receptor, alpha (TRa) (AID 2283806)
Method in brief: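 After 24 h chemical exposure, reporter transcripts were measured by RT-PCR with fluorescent primer extension, HpaI digestion and capillary electrophoresis. Cells were transiently transfected HepG2 expressing exogenous NR-Gal4 chimeras; medium contained 3 nM 6-alpha-fluorotestosterone; fitted upward relative to DMSO.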

[8] = molecular target: human Thyroid hormone Receptor beta (TRb), THRB (gene 7068) (UniProt P10828); experiment: ATG_hTRb_XSP1: Attagene TRANS-FACTORIAL Multi-Species (XSP1) HepG2 Assay for human Thyroid hormone Receptor beta (TRb) (AID 2283808)
human Thyroid hormone Receptor beta (TRb), THRB (gene 7068), sequence (P10828 whole entry, looked up, the tested form may be a part): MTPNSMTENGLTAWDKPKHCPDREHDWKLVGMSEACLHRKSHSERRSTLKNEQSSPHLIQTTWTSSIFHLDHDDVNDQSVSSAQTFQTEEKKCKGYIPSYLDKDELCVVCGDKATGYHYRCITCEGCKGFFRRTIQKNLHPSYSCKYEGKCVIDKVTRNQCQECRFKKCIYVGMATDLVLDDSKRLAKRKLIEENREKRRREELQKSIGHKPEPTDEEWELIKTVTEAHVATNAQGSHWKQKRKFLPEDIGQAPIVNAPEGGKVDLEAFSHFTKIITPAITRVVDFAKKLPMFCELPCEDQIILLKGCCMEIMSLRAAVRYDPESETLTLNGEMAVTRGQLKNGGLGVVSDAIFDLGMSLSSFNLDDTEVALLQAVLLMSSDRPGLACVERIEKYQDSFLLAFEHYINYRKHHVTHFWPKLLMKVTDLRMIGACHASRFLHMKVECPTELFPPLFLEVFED
Method in brief: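 Readout is reporter mRNA induction measured by RT-PCR, fluorescent labelling and capillary electrophoresis, fitted upward relative to DMSO. Transiently transfected human HepG2 cells expressing NR-Gal4 chimeras were dosed for 24 h, medium containing 3 nM 6-alpha-fluorotestosterone.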

[9] = molecular target: zebrafish Thyroid Hormone Receptor beta (TRb), thrb (gene 30607) (UniProt Q9PVE4); experiment: ATG_zfTRb_XSP1: Attagene TRANS-FACTORIAL Multi-Species (XSP1) HepG2 Assay for zebrafish Thyroid Hormone Receptor beta (TRb) (AID 2283809)
zebrafish Thyroid Hormone Receptor beta (TRb), thrb (gene 30607), sequence (Q9PVE4 whole entry, looked up, the tested form may be a part): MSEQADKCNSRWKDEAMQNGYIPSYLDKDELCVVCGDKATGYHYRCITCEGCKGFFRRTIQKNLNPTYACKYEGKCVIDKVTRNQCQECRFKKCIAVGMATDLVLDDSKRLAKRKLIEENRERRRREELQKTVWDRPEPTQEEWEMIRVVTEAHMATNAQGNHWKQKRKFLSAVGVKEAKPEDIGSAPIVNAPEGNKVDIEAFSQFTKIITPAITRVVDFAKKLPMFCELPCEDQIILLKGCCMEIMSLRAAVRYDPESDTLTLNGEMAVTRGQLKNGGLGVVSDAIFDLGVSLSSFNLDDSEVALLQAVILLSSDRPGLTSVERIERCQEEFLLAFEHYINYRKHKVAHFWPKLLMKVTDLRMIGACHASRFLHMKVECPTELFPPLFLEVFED
Method in brief: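 HepG2 cells transiently transfected with multiplexed GAL4-UAS reporter units expressing chimeric zebrafish TRb–Gal4. Dosed 24 h with 3 nM 6-alpha-fluorotestosterone present; reporter mRNA measured by RT-PCR, HpaI digestion and capillary electrophoresis; gain of signal versus DMSO.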

[10] = ATG_M_19_XSP2: Attagene TRANS-FACTORIAL Multi-Species (XSP2) HepG2 Assay for M32 Transcription Factor (Internal Marker) (AID 2283822)
Method in brief: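 Internal background marker in a multi-species nuclear receptor TRANS panel: transfected HepG2 cells exposed 24 h, with 3 nM 6-alpha-fluorotestosterone and 1.5 nM norgestrel present. Readout is RT-PCR of reporter transcripts resolved by capillary electrophoresis, gain-of-signal versus DMSO.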

[11] = tested on: frog Estrogen Receptor (ER2), gene 100174814; experiment: ATG_frER2_XSP2: Attagene TRANS-FACTORIAL Multi-Species (XSP2) HepG2 Assay for frog Estrogen Receptor (ER2) (AID 2283828)
Method in brief: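 Induction of reporter mRNA, baseline set by DMSO, is the endpoint. The panel was run in transfected HepG2 cells over 24 h, with 3 nM 6-alpha-fluorotestosterone and 1.5 nM norgestrel present to stimulate androgen receptor.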

[12] = molecular target: Nuclear receptor subfamily 1 group I member 2 (Mus musculus) (UniProt O54915); experiment: ATG_mPXR_XSP2: Attagene TRANS-FACTORIAL Multi-Species (XSP1) HepG2 Assay for mouse Pregnane X Receptor (PXR) (AID 2283831)
Method in brief: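 Transient HepG2 transfection, multiplexed GAL4-UAS reporters, NR-GAL4 chimeras. 24 h compound exposure. Readout: reporter mRNA, RT-PCR, fluorescent capillary electrophoresis; positive direction vs DMSO baseline.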

[13] = tested on: turtle Thyroid Hormone Receptor, alpha (TRa), gene 101949057; experiment: ATG_trTRa_XSP2: Attagene TRANS-FACTORIAL Multi-Species (XSP1) HepG2 Assay for turtle Thyroid Hormone Receptor, alpha (TRa) (AID 2283834);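 note: hits raise reporter mRNA over the DMSO baseline so AC50 marks activators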
Method in brief: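 Readout: reporter mRNA induction, fluorescence after RT-PCR, HpaI digestion and capillary electrophoresis. Transiently transfected HepG2, exogenous NR-Gal4 chimera driving GAL4-UAS reporter, 24 h compound exposure. Activity fitted upward relative to DMSO baseline.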

[14] = molecular target: human Thyroid hormone Receptor alpha (TRa), THRA (gene 7067) (UniProt P10827); experiment: ATG_hTRa_XSP2: Attagene TRANS-FACTORIAL Multi-Species (XSP2) HepG2 Assay for human Thyroid hormone Receptor alpha (TRa) (AID 2283838)
human Thyroid hormone Receptor alpha (TRa), THRA (gene 7067), sequence (P10827 whole entry, looked up, the tested form may be a part): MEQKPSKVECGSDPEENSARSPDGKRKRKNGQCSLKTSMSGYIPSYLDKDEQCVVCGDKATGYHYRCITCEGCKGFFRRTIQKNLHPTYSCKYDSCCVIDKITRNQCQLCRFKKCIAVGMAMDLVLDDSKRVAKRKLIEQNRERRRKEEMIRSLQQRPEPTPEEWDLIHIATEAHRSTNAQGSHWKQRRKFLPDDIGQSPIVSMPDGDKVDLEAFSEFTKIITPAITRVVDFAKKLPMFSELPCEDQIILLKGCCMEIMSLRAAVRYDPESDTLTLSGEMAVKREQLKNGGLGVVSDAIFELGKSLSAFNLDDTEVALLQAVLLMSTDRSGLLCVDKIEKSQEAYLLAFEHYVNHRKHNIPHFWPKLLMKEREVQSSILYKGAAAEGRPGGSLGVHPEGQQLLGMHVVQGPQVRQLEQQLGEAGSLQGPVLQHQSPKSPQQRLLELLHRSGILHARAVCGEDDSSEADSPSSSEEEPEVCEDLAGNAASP
Method in brief: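 Reporter transcripts were read by RT-PCR with fluorescent primer extension, HpaI digestion and capillary electrophoresis. These came from HepG2 cells carrying multiplexed TRa-Gal4 TRANS constructs, harvested 24 hours after dosing. The medium also held 6-alpha-fluorotestosterone (3 nM) and norgestrel (1.5 nM), and increases were fitted against DMSO.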

[15] = molecular target: frog Thyroid hormone Receptor alpha (TRa), thra-a (gene 397942) (UniProt P15204); experiment: ATG_frTRa_XSP2: Attagene TRANS-FACTORIAL Multi-Species (XSP2) HepG2 Assay for frog Thyroid hormone Receptor alpha (TRa) (AID 2283839)
frog Thyroid hormone Receptor alpha (TRa), thra-a (gene 397942), sequence (P15204 whole entry, looked up, the tested form may be a part): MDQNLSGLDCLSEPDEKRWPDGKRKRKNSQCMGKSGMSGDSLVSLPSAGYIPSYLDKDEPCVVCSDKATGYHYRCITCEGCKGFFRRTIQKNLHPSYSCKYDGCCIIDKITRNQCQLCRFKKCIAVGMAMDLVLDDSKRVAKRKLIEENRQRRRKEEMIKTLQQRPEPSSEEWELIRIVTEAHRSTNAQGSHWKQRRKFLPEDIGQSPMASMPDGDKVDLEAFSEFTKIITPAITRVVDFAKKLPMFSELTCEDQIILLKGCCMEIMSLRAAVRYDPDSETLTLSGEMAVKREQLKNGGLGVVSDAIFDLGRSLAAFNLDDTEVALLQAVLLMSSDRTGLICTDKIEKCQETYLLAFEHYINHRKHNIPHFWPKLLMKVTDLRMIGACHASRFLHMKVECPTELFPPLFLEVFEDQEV
Method in brief: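 Read-out: fluorescent reporter-transcript fragments resolved by capillary electrophoresis after RT-PCR and HpaI cut. Human HepG2 liver cells carry a transfected frog TRα-Gal4 chimera driving a UAS reporter; 24 h exposure, DMSO baseline, positive-direction fit.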

[16] = molecular target: Glucocorticoid receptor (Homo sapiens) (UniProt P04150); experiment: NVS_NR_hGR: NovaScreen (NVS) Nuclear Receptor Binding Assay for human Glucocorticoid Receptor (GR) (AID 2283363);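 for AC50: activity is loss of specific radioligand binding signal relative to DMSO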
Glucocorticoid receptor (Homo sapiens), sequence (P04150 whole entry, looked up): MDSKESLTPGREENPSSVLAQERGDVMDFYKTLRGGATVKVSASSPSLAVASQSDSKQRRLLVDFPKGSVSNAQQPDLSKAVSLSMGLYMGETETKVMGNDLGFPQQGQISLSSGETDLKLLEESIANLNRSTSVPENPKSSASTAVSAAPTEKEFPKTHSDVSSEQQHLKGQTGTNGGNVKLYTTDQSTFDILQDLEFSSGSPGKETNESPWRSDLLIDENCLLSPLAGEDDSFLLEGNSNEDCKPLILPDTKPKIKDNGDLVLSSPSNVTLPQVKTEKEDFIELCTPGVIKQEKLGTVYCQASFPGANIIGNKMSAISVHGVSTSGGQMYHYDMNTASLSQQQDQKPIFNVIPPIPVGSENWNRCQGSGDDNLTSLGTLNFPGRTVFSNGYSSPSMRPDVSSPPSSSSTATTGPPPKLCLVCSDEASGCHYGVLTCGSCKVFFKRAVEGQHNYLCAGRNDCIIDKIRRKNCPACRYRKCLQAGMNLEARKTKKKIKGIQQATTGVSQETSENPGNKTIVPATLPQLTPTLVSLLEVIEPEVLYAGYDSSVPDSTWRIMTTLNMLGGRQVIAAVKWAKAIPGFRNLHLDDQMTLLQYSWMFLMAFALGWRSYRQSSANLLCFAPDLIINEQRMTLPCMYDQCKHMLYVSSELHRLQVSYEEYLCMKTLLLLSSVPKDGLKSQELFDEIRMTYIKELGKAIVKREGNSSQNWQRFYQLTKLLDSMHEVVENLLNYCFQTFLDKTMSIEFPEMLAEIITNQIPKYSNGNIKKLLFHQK
Method in brief: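 Single-readout cell-free binding: radioligand plus extracted receptor, 16-hour dosing, filter radiodetection; 25 uM duplicate primary, concentration series secondary.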

[17] = CCTE_Mundy_HCI_hNP1_Pro_ResponderAvgInten: CCTE's Proliferation Assay in human neuroprogenitor cells, Mundy Lab (AID 2284224);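 note: human neural progenitor cells hNP1 derived from WA09 embryonic stem cells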
Method in brief: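 Human neuroprogenitors (hNP1, WA09 lineage) receive test chemical after 40 to 44 hours of attachment. A four-hour BrdU pulse begins twenty hours later, followed by fixation and high content imaging; signal is referenced to DMSO controls.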

[18] = CCTE_Mundy_HCI_hNP1_Casp3_7: CCTE's Caspase-Glo 3/7 Assay in human neuroprogenitor cells for Apoptosis, Mundy Lab (AID 2284240; active = hit-call score of the fitted dose curve at least 0.9, where 1 is the maximum; inactive = score below 0.9)
Method in brief: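 Neuroepithelial-lineage stem cells from WA09 embryonic cells were treated with chemicals after 40–44 h of culture. Twenty-four hours later, caspase-3/7 activation was detected luminescently after a 30 min room-temperature reagent step, with DMSO as baseline.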

CDK2 (gene 1017) = CDK2 (gene 1017) (UniProt P24941); experiment: NVS_ENZ_hCDK2: NovaScreen (NVS) Enzymatic Assay for human Cyclin-Cependent Kinase 2 (CDK2) (AID 2283144)
Method in brief: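 Compounds screened in duplicate at 25 uM, then in singleton concentration-response to a maximum of 50 uM, against recombinant CDK2; kinase activity read 1 hr after dosing by fluorescence with mobility-shift separation of substrate and product.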

[19] = molecular target: human Protein Tyrosine Phosphatase Receptor Type M (PTPRM), PTPRM (gene 5797) (UniProt P28827); experiment: NVS_ENZ_hPTPRM: NovaScreen (NVS) Enzymatic Assay for human Protein Tyrosine Phosphatase Receptor Type M (PTPRM) (AID 2283215)
human Protein Tyrosine Phosphatase Receptor Type M (PTPRM), PTPRM (gene 5797), sequence (P28827 whole entry, looked up): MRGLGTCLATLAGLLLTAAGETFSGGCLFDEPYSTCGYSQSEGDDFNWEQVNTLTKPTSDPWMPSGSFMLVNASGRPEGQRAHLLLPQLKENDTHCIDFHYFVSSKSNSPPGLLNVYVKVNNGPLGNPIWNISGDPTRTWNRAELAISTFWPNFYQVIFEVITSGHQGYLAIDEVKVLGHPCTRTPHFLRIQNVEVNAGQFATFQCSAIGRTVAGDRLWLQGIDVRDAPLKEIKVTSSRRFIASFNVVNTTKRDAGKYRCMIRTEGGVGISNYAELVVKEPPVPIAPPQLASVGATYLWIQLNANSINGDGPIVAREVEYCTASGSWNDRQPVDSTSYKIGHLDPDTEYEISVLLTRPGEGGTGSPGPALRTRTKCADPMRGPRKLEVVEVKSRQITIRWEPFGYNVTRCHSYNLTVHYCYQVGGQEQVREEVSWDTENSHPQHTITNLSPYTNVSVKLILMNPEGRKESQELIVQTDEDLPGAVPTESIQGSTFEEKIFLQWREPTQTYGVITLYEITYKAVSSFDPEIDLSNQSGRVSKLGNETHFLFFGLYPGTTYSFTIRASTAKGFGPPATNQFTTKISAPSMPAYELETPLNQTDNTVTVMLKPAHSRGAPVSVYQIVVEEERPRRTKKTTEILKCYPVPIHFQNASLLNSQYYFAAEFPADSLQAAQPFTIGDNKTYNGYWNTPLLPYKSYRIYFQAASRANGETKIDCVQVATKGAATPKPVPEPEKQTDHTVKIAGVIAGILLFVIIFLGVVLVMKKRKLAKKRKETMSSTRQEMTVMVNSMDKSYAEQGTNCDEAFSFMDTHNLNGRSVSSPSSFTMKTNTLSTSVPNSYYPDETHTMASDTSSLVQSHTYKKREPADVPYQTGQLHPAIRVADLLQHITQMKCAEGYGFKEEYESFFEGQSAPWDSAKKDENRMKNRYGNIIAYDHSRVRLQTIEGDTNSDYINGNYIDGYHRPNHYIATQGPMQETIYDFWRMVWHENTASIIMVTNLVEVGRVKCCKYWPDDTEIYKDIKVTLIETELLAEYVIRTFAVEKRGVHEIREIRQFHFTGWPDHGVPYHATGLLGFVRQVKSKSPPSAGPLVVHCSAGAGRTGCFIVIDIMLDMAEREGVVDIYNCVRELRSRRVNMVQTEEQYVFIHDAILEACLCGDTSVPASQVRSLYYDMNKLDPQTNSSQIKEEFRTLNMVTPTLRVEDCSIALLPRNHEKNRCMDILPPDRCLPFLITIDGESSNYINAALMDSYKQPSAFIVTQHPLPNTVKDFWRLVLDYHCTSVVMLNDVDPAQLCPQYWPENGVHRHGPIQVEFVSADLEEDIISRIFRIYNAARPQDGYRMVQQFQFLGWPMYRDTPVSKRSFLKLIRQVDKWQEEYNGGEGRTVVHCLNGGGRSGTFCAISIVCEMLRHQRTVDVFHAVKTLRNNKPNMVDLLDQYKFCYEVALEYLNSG
Method in brief: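 Read-out is fluorescence after electrophoretic separation of substrate and product, taken 1.33 h post-dosing with recombinant enzyme. Compounds screened at 25 uM in duplicate, then concentration series for actives; activity as signal loss relative to DMSO.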

CC(C)CCCCCCCOC(=O)c1ccccc1C(=O)OCCCCCCCC(C)C
outcome [1]: inactive | outcome [2]: inactive | outcome [3]: inactive | outcome [4]: inactive | outcome [5]: inactive | AC50 [6]: 611 nM (active) | outcome [7]: inactive | outcome [8]: inactive | outcome [9]: inactive | outcome [10]: inactive | outcome [11]: inactive | AC50 [12]: 1520 nM (active) | AC50 [13]: 100000 nM (active) | outcome [14]: inactive | outcome [15]: inactive

CC(C)(C)C(O)C(Oc1ccc(-c2ccccc2)cc1)n1cncn1 (stereo not given)
outcome [16]: inactive

CNC(=N[N+](=O)[O-])NCC1CCOC1 (stereo not given)
outcome [17]: inactive | outcome [18]: inactive

N#CCCCCC#N
outcome (CDK2 (gene 1017)): inactive | outcome [19]: inactive

CC1(C)[C@H](C(=O)O[C@H](C#N)c2cccc(Oc3ccccc3)c2)[C@@H]1C=C(Br)Br
outcome [17]: inactive | outcome [18]: inactive

CC(C)(c1cc(Cl)c(O)c(Cl)c1)c1cc(Cl)c(O)c(Cl)c1
AC50 [16]: 544 nM (active) and 146 nM (active) | AC50 [1]: 3550 nM (active) | AC50 [2]: 2020 nM (active) | outcome [3]: inactive | outcome [4]: inactive | outcome [5]: inactive | outcome [7]: inactive | outcome [8]: inactive | outcome [9]: inactive | AC50 [11]: 5920 nM (active) | outcome [13]: inactive | outcome [14]: inactive | outcome [15]: inactive

O=[N+]([O-])c1ccc(Cl)cc1
outcome (CDK2 (gene 1017)): inactive | outcome [19]: inactive

CC(=O)c1cc2c(cc1C)C(C)(C)C(C)CC2(C)C (stereo not given)
AC50 [6]: 1000 nM (active) | outcome [10]: inactive | AC50 [12]: 1800 nM (active)
